The results in this text go back to PubChem BioAssay.

Usually inhibition stands for the change of the read-out against control, counted positive when it falls.

The target in assay [1] is Nuclear receptor coactivator 3 (Homo sapiens) (UniProt Q9Y6Q9). In words: NCOA3 GAL4-fusion reporter inhibition – cell-based, luminescence, quadruplicate, confirmation (AID 588792).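 Also: 0% = DMSO treated cells and 100% = gossypol at 36 µM.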 The conditions noted are these: HEK293 GAL4-SRC3 luciferase reporter, at 3.6 µM, active compounds read high.
Nuclear receptor coactivator 3 (Homo sapiens), sequence (Q9Y6Q9 whole entry, looked up, the tested form may be a part): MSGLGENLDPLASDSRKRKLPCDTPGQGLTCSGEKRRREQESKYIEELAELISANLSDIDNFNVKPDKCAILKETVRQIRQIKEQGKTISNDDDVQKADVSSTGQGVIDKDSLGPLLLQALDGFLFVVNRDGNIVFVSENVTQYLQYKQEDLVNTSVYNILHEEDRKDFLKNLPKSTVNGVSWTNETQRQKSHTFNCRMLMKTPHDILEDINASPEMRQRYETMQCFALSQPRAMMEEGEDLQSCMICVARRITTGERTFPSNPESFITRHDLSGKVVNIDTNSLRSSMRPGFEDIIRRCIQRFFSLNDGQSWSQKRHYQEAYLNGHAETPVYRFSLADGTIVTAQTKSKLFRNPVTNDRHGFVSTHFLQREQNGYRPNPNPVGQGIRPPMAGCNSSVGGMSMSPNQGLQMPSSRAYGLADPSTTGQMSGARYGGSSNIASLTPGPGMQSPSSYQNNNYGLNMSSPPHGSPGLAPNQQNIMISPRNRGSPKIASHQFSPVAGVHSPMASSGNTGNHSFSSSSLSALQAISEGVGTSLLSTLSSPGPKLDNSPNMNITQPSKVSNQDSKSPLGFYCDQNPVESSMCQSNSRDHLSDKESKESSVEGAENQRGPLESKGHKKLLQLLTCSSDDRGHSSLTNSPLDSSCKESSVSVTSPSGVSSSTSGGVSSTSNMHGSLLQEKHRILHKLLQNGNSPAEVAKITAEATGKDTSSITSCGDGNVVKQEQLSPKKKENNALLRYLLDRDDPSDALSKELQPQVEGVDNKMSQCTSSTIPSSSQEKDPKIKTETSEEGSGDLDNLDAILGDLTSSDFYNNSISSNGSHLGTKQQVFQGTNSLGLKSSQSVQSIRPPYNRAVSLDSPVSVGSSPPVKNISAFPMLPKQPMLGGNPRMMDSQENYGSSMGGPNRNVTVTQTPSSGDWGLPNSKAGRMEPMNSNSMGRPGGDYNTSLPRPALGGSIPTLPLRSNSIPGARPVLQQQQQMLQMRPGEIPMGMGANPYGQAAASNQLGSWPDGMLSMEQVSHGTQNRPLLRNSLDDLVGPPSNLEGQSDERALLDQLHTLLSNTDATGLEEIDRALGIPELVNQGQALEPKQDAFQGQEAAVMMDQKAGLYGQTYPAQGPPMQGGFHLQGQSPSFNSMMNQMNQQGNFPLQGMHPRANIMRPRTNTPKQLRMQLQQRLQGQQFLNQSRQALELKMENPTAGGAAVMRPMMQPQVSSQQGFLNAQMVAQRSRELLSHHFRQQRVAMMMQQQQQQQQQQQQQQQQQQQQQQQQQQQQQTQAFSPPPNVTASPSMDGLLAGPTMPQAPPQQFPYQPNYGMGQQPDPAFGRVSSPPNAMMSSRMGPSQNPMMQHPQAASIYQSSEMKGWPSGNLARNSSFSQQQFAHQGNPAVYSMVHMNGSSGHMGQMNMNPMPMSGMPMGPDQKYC
In assay [2] the test system is transactivating tegument protein VP16 (Human herpesvirus 1), Gal4-VP16 luciferase reporter. Put plainly: repression of VP16-driven luciferase reporter – cell-based, luminescence, high throughput, counter-screen for SRC3 inhibitor project (AID 588794; in the data active = inhibition above about 30%). The conditions noted are these: mammalian cells, at 3.6 µM, active compounds read high. Background: A reporter such as luciferase makes a cellular process visible.

Unmarked numbers belong to inactive results. Activity calls are given as the source filed them.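 The calls were made as follows, unless noted: active = mean inhibition over 43.08%, the solvent-only control mean plus 3 SD; inactive = the rest.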 Square brackets hold non-standard residues; d marks the D form. Peptide text beside a SMILES is read from it. NMeY = CN[C@@H](Cc1ccc(O)cc1)C(=O)O; NMeF = CN[C@@H](Cc1ccccc1)C(=O)O; 2Abz = Nc1ccccc1C(=O)O

For `COC(=O)c1ccc(NC(=O)Cn2c(-c3nonc3N)nc3ccccc32)cc1`, the results for the inhibition in assay [1] and in assay [2] were 17% and 3.85%, respectively.
In the case of `Cc1ccc(-c2c[n+](Cc3ccc(Cl)c(Cl)c3)c3n2CCC3)cc1`, the values for the inhibition in assay [1] and in assay [2] were 17.6% and 25.3%, respectively.
With `Cc1nc2cc(F)ccc2n1C1CCN(S(=O)(=O)c2ccccc2)CC1`, the inhibition in assay [1] is 14.1%; in assay [2] it was 15.3%.
Taken in the same sequence, the figures for `COc1ccc(C)cc1NC(=O)CN1C(=O)CSc2ccc(S(=O)(=O)N3CCCC3)cc21` were 4.25% and 3.04%.
Taken in the same sequence, the figures for `CN1C(=O)C2(C(C#N)=C(N)N(c3cc(Cl)cc(Cl)c3)C3=C2C(=O)CCC3)c2ccccc21` (centres undefined) were 30.9% and 27.9%.
The matching figures for `COc1cc(C2C(C#N)=C(SC)NC3=C2C(=O)CCC3)ccc1O` (centres undefined): 20.9% and 14.7%.
Consider `O=C(CCN1CCN(c2ccccc2)CC1)Nc1ccc(Cl)cc1`, for which the inhibition in assay [1] was 3.39%; in assay [2], 1.2%.
As to `Oc1cccc2ccc(Nc3ccccn3)nc12`, the values for the inhibition in assay [1] and in assay [2] were 3.4% and -8.03%, respectively.
Taken in the same sequence, the figures for `COc1ccc(OC)c(Nc2nc(N)nc(CCl)n2)c1` were 15.4% and 4.74%.
Taken in the same sequence, the figures for `Cc1cc(C)n(-c2ccc(C(=O)Nc3cccc(S(=O)(=O)N(C)C)c3)cc2)n1` were -2.01% and 18.6%.
Taken in the same sequence, the figures for `COn1c(C)c(C(C)=O)c2c3nonc3ccc21` were 22.5% and 33.5% (active).
Regarding `COc1cc(NC(=O)c2cc3ccccc3cc2OC)ccc1NC(=O)c1cccs1`, the results for the inhibition in assay [1] and in assay [2] were 4.37% and -1%, respectively.
Taken in the same sequence, the figures for `COc1ccc(OCc2nn3c(-c4ccco4)nnc3s2)cc1` were -8.03% and -4.08%.
With `CN1C(=O)C2(C(C#N)=C(N)N(c3cc(Cl)cc(Cl)c3)C3=C2C(=O)CC(C)(C)C3)c2ccccc21` (centres undefined), the inhibition is 46.5% (active) in assay [1] and 25.6% in assay [2].
`CCN(CC(=O)Nc1ccc(OC)cc1)C(=O)CSCC(=O)Nc1cc(C)on1`: the inhibition is 5.34% in assay [1] and 5.42% in assay [2].
Taken in the same sequence, the figures for `Cc1ccc(C2(c3ccc(C)cc3)CC2C(=O)Nc2ccc([N+](=O)[O-])cc2O)cc1` (centres undefined) were 11.3% and 19.4%.
Taken in the same sequence, the figures for `CCN(CC)CCCNc1nc2ccccc2c2nc(-c3ccncc3)nn12` were -2.05% and 41.3% (active).
Consider `O=c1c2ccccc2cnn1CCOc1ccccc1`, for which the figures for the inhibition in assay [1] and in assay [2] were -15.3% and -21.5%, respectively.
Regarding `COc1ccccc1OCC(=O)NNC(=O)C1CCN(c2ncnc3sc(C)c(C)c23)CC1`, the results for the inhibition in assay [1] and in assay [2] were 3.67% and 0.76%, respectively.
In the case of `COc1ccc(N/N=C/c2c(C(=O)O)ccc3ccccc23)cc1`, the inhibition in assay [1] was 31.2%; in assay [2], 36.5% (active).
In the case of `CCOC(=O)/C(C#N)=C/c1cc(C)n(-c2ccccc2)c1C`, the inhibition was 18.5% in assay [1] and 18.2% in assay [2].
Taken in the same sequence, the figures for `C=CCSc1nc2ccccc2n1C(=O)/C=C/c1cc(OC)c(OC)c(OC)c1` were -6.27% and -10.3%.
Taken in the same sequence, the figures for `COc1c(Cl)cc(Cl)cc1/C=C/C(=O)c1ccc(NC(=O)c2cccs2)cc1` were 48.7% (active) and 26.6%.
Taken in the same sequence, the figures for `CCC(=O)NC(c1cccs1)c1cc(Cl)c2cccnc2c1O` (centres undefined) were 20.9% and 25.6%.
On to `O=C(Nc1cccc(S(=O)(=O)N2CCCCC2)c1)c1ccc(S(=O)(=O)C(F)F)cc1`, for which the results for the inhibition in assay [1] and in assay [2] were 3.35% and 14.9%, respectively.
For `CCOC(=O)CC/C(C)=N\N=C1\SC(CC(=O)O)C(=O)N1c1ccccc1` (centres undefined), the inhibition in assay [1] is 0.21%; in assay [2] it was -4.68%.
Taken in the same sequence, the figures for `Cc1cccc(/C=N/n2c(-c3ccncc3)n[nH]c2=S)c1` were 11.2% and 2.95%.
Taken in the same sequence, the figures for `CN1CCCC(n2nc(Cc3ccc(Cl)cc3)c3ccccc3c2=O)CC1` (centres undefined) were 10.3% and 2.25%.
Consider `O=C(N/N=C/c1c(O)ccc2ccccc12)c1ccc(Br)o1`, for which the figures for the inhibition in assay [1] and in assay [2] were 57.3% (active) and 43.2% (active), respectively.
Taken in the same sequence, the figures for `Clc1ccc(-c2c[n+](Cc3ccc(Cl)cc3Cl)c3n2CCCCC3)cc1` were 6.98% and 10.8%.
The matching figures for `Cc1cc(C=C2C(=O)c3ccccc3C2=O)c(C)n1-c1cccc(C(=O)O)c1`: 23.3% and 10.4%.
Taken in the same sequence, the figures for `CC(C)C[C@@H]1NC(=O)[C@H](Cc2ccccc2)N(C)C(=O)[C@H](C)NC(=O)c2ccccc2NC(=O)[C@H](Cc2ccc(O)cc2)N(C)C1=O` (cyclo([2Abz]A[NMeF]L[NMeY])) were 18.1% and 17.5%.
Take `CC1(C)C2CCC(C2)C1C/C=N/NC(N)=S` (centres undefined): the inhibition in assay [1] is 17.5%; in assay [2], 13.4%.
Taken in the same sequence, the figures for `Cc1cc(NC2CCCCC2)nc(NCc2ccccc2)n1` were 18.8% and 28.1%.
Taken in the same sequence, the figures for `Cc1cc(C(=O)N2CCN(c3ccccn3)CC2)no1` were 4.36% and -9.5%.
Taken in the same sequence, the figures for `CCCCCCCN1C2=NCCCN2c2ccccc21` were -5.13% and 21%.
In the case of `Cc1ccc(-c2csc(NC(=O)c3cccc(C)c3)c2C(=O)O)cc1`, the inhibition in assay [1] was -6.27%; in assay [2], 0.42%.
